hgDAF12 agonist – H. glycines DAF-12 receptor agonists, primary screen, cell-based, luminescence, HEK293, GAL4 fusion, UAS-luciferase; Nuclear hormone receptor DAF-12 (Heterodera glycines), GAL4 fusion; HEK293 GAL4-hgDAF12 UAS-luciferase reporter, agonist luminescence; normalized to butyrate control; activation, % at 6.8 µM; 370,000 compounds, 1.8% hits;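 active = activation above a cutoff set at the mean of all screened compounds plus 3 SD, cut at about 10% in these data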;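 also: 0% = DMSO wells and 100% = sodium butyrate wells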
hcDAF-12 act – H. contortus DAF-12 nuclear receptor activators, primary screen, cell-based, luminescence, HEK293, lit1-tk-luc reporter | activation, % at 6.8 µM | HEK293 hcDAF-12 lit1-tk-luc reporter; 0% DMSO, 100% Δ7-dafachronic acid | 370,000 compounds, 1.4% hits;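 active = activation above the mean of all tested compounds plus 3 SD, cut at about 5.5% in these data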;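 also: 100% = response to 3 µM Δ7-dafachronic acid high control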
ssDAF-12 act – S. stercoralis DAF-12 nuclear receptor activators, primary screen, cell-based, luminescence, HEK293, GRIP1 co-expression, lit1-tk-luc; Nuclear hormone receptor DAF-12 (Strongyloides stercoralis); HEK293 ssDAF-12/GRIP1 lit1-tk-luc reporter; % of 3 µM dafachronic acid response; activation, % at 6.8 µM; 370,000 compounds, 1% hits;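 active = activation above the mean over all tested compounds plus 3 SD, cut at about 0.9% in these data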;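 also: 0% = DMSO-only wells and 100% = 3 µM delta7-dafachronic acid wells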
Rev-erbA mod – modulators of Rev-erb alpha DNA binding, primary screen, biochemical, FITC-DNA, fluorescence polarization, uHTS | Rev-erbα–FITC-DNA binding, 90 min | activity, % at 10 µM | 370,000 compounds, 0.79% hits | AID 1259318, 2017;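 active = activity above about 14%, limit read from the data; passing the limit was not always enough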;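 also: 0% = DMSO wells with 35 nM protein and 100% = DMSO wells with 750 nM protein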
DAX1 inh-1 – DAX1 (NR0B1) inhibitors on StAR promoter, primary screen, cell-based, luminescence, SF-1 (NR5A1), full-length DAX-1 | 370,000 compounds, 1.1% hits | AID 652010, 2013 | HEK293T StAR-luciferase reporter, SF-1/DAX-1 repression relief | inhibition, % at 6.8 µM;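 active = inhibition above the mean over all tested compounds plus 3 SD, cut at about 3.6% in these data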;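 also: 0% = DAX-1 cells with DMSO and 100% = cells lacking DAX-1 with DMSO; higher inhibition means more luminescence from relief of DAX-1 repression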
DAX1 inh-2 – DAX1 (NR0B1) inhibitors, primary screen, cell-based, HEK293, Gal4-DAX1, luciferase luminescence; inhibition, % at 6.75 µM; 340,000 compounds, 0.99% hits; Nuclear receptor subfamily 0 group B member 1 (Homo sapiens), P51843; HEK293 Gal4-DAX1 luciferase reporter;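 active = inhibition above the mean over all tested compounds plus 3 SD, cut at about 4.2% in these data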;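 also: 0% = DAX1-transfected cells with DMSO and 100% = empty-vector control cells with DMSO; inhibition shows as a rise in luminescence from relieved DAX1 repression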
Target sequence (P51843 207-470 limits assumed): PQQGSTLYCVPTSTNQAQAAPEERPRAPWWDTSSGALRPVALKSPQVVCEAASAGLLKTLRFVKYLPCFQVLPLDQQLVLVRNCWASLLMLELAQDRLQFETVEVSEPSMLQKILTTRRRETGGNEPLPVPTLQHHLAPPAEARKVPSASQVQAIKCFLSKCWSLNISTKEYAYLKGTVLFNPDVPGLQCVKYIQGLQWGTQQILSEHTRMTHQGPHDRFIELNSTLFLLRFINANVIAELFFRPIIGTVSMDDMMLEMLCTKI
LXRb hcDAF ctr – LXR agonists, Gal4 luciferase reporter, confirmation, counter-screen for hcDAF-12 agonist project, cell-based, luminescence, HEK293, H. contortus campaign; shares compounds with hcDAF-12 act; HEK293 Gal4-LXR tk-luc reporter, 24 h; normalized: DMSO 0%, positive control 100%; activation, % at 6.8 µM; 3,400 tested, under 10 active; AID 743027, 2013;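 active = mean percent activation of the reporter above a cutoff set as the average over tested compounds plus their standard deviation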
hcDAF12 conf – H. contortus DAF-12 receptor agonists, confirmation, cell-based, luminescence, HEK293, lit1-tk-luc, triplicate; HEK293 hcDAF-12 lit1-tk-luc reporter; % of Δ7-dafachronic acid response; activation, % at 6.8 µM; 3,400 compounds, 61% hits; AID 743032, 2013; shares compounds with hcDAF-12 act;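 active = mean activation across triplicate tests above the threshold derived from the earlier primary screen, cut at about 5.5% in these data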;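 also: 0% = DMSO only wells and 100% = 3 µM Δ7-dafachronic acid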
Starred values were filed as active, the others as inactive; nt = no result shown. The list is not random: actives were taken first. Their share in the collection is about 4.8%.

SMILES | hgDAF12 agonist | hcDAF-12 act | ssDAF-12 act | Rev-erbA mod | DAX1 inh-1 | DAX1 inh-2 | LXRb hcDAF ctr | hcDAF12 conf
CC1(C)C2CC[C@]3(C)C(C(=O)C=C4[C@@H]5C[C@@](C)(C(=O)O)CC[C@]5(C)CC[C@]43C)[C@@]2(C)CC[C@@H]1OC(=O)CCC(=O)O (stereo not given in full) | nt | nt | nt | 1 | nt | nt | nt | nt
COc1cc(-c2nc3ccccn3c2/N=C/c2cc(OC)c(OC)c(OC)c2)ccc1O | -1 | 0 | -1 | 4 | 0 | 0 | nt | nt
CC(=O)Oc1c(Br)cc(N(C(C)=O)S(=O)(=O)c2ccccc2)c2ccccc12 | 0 | 12* | 0 | 0 | -2 | -1 | 0 | 2
COc1ccc(Nc2nnc(SCC(=O)NC3CC3)s2)cc1 | -2 | 0 | -1 | 2 | 0 | -1 | nt | nt
CC1(C)CC(=O)C2=C(C1)N(c1ccc(F)cc1)C(=O)CC2c1cccnc1 (stereo not given) | 0 | -2 | -2 | 2 | 0 | 1 | nt | nt
CCn1c(=O)c(C(=O)Nc2ccc(C)cc2)c(O)c2ccccc21 | 2 | 8.7* | 0 | 6 | 1 | 3 | 0 | 5
O=C(CN(C(=O)Cn1nnc(-c2cccs2)n1)c1ccc2c(c1)OCCO2)NCC1CCCO1 (stereo not given) | -1 | -3 | -1 | -9 | -1 | -2 | nt | nt
C/C(CC(=O)Nc1cc(C)cc(C)c1)=N\NC(=O)c1ccccn1 | 11* | 7.4* | 0 | 0 | 3 | 2 | 0 | 0
C=CCn1c(SCC(=O)O)nnc1-c1ccco1 | 0 | 1 | -2 | 0 | 0 | nt | nt | nt
CC(CC(c1ccccc1)c1ccccc1)NC(C)(C)C (stereo not given) | nt | nt | nt | -3 | nt | nt | nt | nt
CCC1CCCCN1C(=O)c1cc2c(=O)n3cccc(C)c3nc2s1 (stereo not given) | nt | nt | nt | nt | nt | 2 | nt | nt
O=C(/C=C(\Nc1cccc(F)c1)c1ccccc1)c1ccccc1 | 5 | 0 | -1 | 1 | 2 | nt | nt | nt
COc1cc(-c2cc(=O)c3c(C)cc(O)cc3o2)cc(OC)c1OC | -1 | -3 | -1 | -4 | -2 | 1 | nt | nt
N=c1oc2cc(O)ccc2cc1C(=O)Nc1nc2ccccc2s1 | 1 | 7.2* | -1 | 0 | 1 | 3 | 2 | 11*
COC[C@H]1CCCN1c1ccc2c(c1)O[C@H](C)CCN(C1CC1)S2(=O)=O | 4 | 0 | -1 | -2 | -1 | nt | nt | nt
CCOc1ccccc1C(=O)NCC(=O)Nc1ccc(-c2ccccc2)cc1 | 2 | 6.6* | 1 | 4 | 0 | 3 | 0 | 4
O=CN1Cc2[nH]c3ccccc3c2N(c2ccc(Cl)cc2)C1=O | 2 | 7.0* | 1.1* | 0 | 0 | -1 | 0 | 3
CCOC(=O)C(C)(C)Sc1nc2c(cnn2-c2ccc(C)cc2)c(=O)[nH]1 | 2 | 8.8* | -1 | 3 | 0 | 0 | 0 | 0
Cc1ccc(-n2c3c(cc(C(=O)NC4CCSC4=O)c2=O)C(=O)CC(C)(C)C3)cc1 (stereo not given) | 0 | 6.9* | -1 | -10 | 0 | 0 | 0 | -1
NC(=O)c1c(N)[nH]c(C(=O)c2ccccc2)c1-c1ccccc1C(F)(F)F | -1 | -1 | -1 | 0 | nt | nt | nt | nt
Cc1ccc(-c2nc3c4ccccc4ccn3c2CN2CCCCC2)cc1 | 2 | 6.7* | 0 | -3 | 0 | 3 | 0 | 6
CC1=NN(c2ccccc2)C(=O)/C1=C/c1ccc[nH]1 | 9 | 7.6* | 1.1* | -2 | 1 | 0 | 0 | 8.8*
COc1cccc(NC(=O)n2ncc3c(C)cccc32)c1 | 17* | 13* | 1.8* | -1 | 3 | 0 | 2 | 14*
Nc1c(Br)cc2oc(-c3ccccc3)nc2c1Br | 8 | 7.4* | 1.1* | 1 | 2 | 5.0* | 1 | 17*
O=C(NCCc1cccs1)c1ccc(Cl)cc1 | 11* | 7.6* | 1 | 2 | 3 | -2 | 1 | 2
SMILES | hgDAF12 agonist | hcDAF-12 act | ssDAF-12 act | Rev-erbA mod | DAX1 inh-1 | DAX1 inh-2 | LXRb hcDAF ctr | hcDAF12 conf
C=CCSc1nc(N)c(C#N)c(-c2ccc(C)cc2)c1C#N | -4 | -1 | -1 | 17 | -1 | 0 | nt | nt
Cn1nccc1C(=O)Nc1sc2c(c1C(N)=O)CCCC2 | 5 | 2 | -1 | 1 | 1 | -1 | nt | nt
C=CCN1CCN(C(=O)c2oc3ccccc3c2C)CC1 | 0 | 7.5* | -1 | 1 | 0 | 0 | 0 | 2
CCSc1nnc(NC(=O)c2ccccc2)s1 | 9 | 5 | 0 | -4 | 3 | 0 | nt | nt
CCc1ccc(CNC(=O)CCCn2c(=O)c3cccn3c3cccnc32)cc1 | -3 | -3 | -2 | 1 | 0 | 1 | nt | nt
Cc1ccc(C)c(S(=O)(=O)Nc2ccc(O)c3ccccc23)c1 | -4 | 8.0* | -1 | 2 | -1 | -2 | 0 | 3
Cc1ccc(NC(=O)c2c(Cl)n(C)c3ccccc23)cc1 | 10 | 7.0* | 1.1* | 0 | 0 | 1 | 0 | 11*
COC(=O)N1C[C@H](OCc2ccccc2)[C@H]2C[C@@H]1c1ccccc1O2 | -3 | -3 | -1 | 4 | 0 | nt | nt | nt
CCC(=O)N1CCc2cc(Br)c(S(=O)(=O)N3CCC(C(=O)NCCCOC(C)C)CC3)cc21 | 2 | -3 | 0 | 0 | 0 | nt | nt | nt

Assay outcomes (PubChem)
